Activity calls are given as the source filed them. The calls were made as follows: active = hit-call score of the fitted dose curve at least 0.9, where 1 is the maximum; inactive = score below 0.9.
Legend:
[1] = read-out: Tissue plasminogen activator (tPA), PLAT (gene 5327); experiment: BSK_BE3C_tPA: BioMAP Diversity Plus: BE3C Assay for Tissue plasminogen activator (tPA) Biomarker Activity (AID 2283041); settings: primary human bronchial epithelial cells; actives raise or lower the signal;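 also: tPA level quantified by ELISA one day after compound addition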
Procedure, shortened: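 Bidirectional curve fitting relative to DMSO defined activity, with tPA detected by ELISA in chemically treated human bronchial epithelial primary cells at 24 hours.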

[2] = read-out: Interleukin-8 (IL8), CXCL8 (gene 3576); experiment: BSK_CASM3C_IL8: BioMAP Diversity Plus: CASM3C Assay for Interleukin-8 (IL8) Biomarker Activity (AID 2283042); settings: primary human coronary artery smooth muscle cells; actives raise or lower the signal;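 also: IL-8 protein level quantified by ELISA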
[3] = read-out: Human Leukocyte Antigen - DR isotype (HLADR), HLA-DRA (gene 3122); experiment: BSK_CASM3C_HLADR: BioMAP Diversity Plus: CASM3C Assay for Human Leukocyte Antigen - DR isotype (HLADR) Biomarker Activity (AID 2283043); settings: primary human coronary artery smooth muscle cells; actives raise or lower the signal;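 also: cell-surface HLA-DR protein level quantified by ELISA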
[4] = read-out: Macrophage colony-stimulating factor (MCSF), CSF1 (gene 1435); experiment: BSK_CASM3C_MCSF: BioMAP Diversity Plus: CASM3C Assay for Macrophage colony-stimulating factor (MCSF) Biomarker Activity (AID 2283044); settings: primary human coronary artery smooth muscle cells; actives raise or lower the signal;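 also: M-CSF protein amount quantified by ELISA after 24 h exposure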
[5] = read-out: Low-density lipoprotein receptor (LDLR), LDLR (gene 3949); experiment: BSK_CASM3C_LDLR: BioMAP Diversity Plus: CASM3C Assay for Low-density lipoprotein receptor (LDLR) Biomarker Activity (AID 2283045); settings: primary human coronary artery smooth muscle cells; actives raise or lower the signal;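 also: LDLR protein level on the cell surface quantified by ELISA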
[6] = read-out: Monocyte Chemoattractant Protein-1 (MCP1), CCL2 (gene 6347); experiment: BSK_CASM3C_MCP1: BioMAP Diversity Plus: CASM3C Assay for Monocyte Chemoattractant Protein-1 (MCP1) Biomarker Activity (AID 2283046); settings: primary human coronary artery smooth muscle cells; actives raise or lower the signal;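 also: MCP-1 level quantified by ELISA 24 h after dosing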
[7] = BSK_CASM3C_Proliferation: Cell Proliferation Assessment in the BioMAP Diversity Plus: CASM3C Assay (AID 2283047); settings: primary human coronary artery smooth muscle cells;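 also: sulforhodamine B total protein stain as relative cell number at 560 nm; sub-confluent cells exposed 48 h before staining; fitted both ways against DMSO so gain or loss of cell number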
[8] = read-out: Monokine induced gamma interferon (MIG), CXCL9 (gene 4283); experiment: BSK_CASM3C_MIG: BioMAP Diversity Plus: CASM3C Assay for Monokine induced gamma interferon (MIG) Biomarker Activity (AID 2283048); settings: primary human coronary artery smooth muscle cells; actives raise or lower the signal;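 also: MIG protein level measured by ELISA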
[9] = read-out: serum amyloid A (SAA), SAA1 (gene 6288); experiment: BSK_CASM3C_SAA: BioMAP Diversity Plus: CASM3C Assay for serum amyloid A (SAA) Biomarker Activity (AID 2283049); settings: primary human coronary artery smooth muscle cells; actives raise or lower the signal;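 also: SAA protein level quantified by ELISA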
[10] = BSK_CASM3C_SRB: Viability Assessment in the BioMAP Diversity Plus: CASM3C Assay (AID 2283050); settings: primary human coronary artery smooth muscle cells;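 also: total protein by SRB staining as cytotoxicity measure in parallel cultures; cells exposed to compound for 24 h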
[11] = read-out: Thrombomodulin, THBD (gene 7056); experiment: BSK_CASM3C_Thrombomodulin: BioMAP Diversity Plus: CASM3C Assay for Thrombomodulin Biomarker Activity (AID 2283051); settings: primary human coronary artery smooth muscle cells; actives raise or lower the signal;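 also: thrombomodulin protein level measured by ELISA 24 h after dosing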
[12] = read-out: Tissue Factor, F3 (gene 2152); experiment: BSK_CASM3C_TissueFactor: BioMAP Diversity Plus: CASM3C Assay for Tissue Factor Biomarker Activity (AID 2283052); settings: primary human coronary artery smooth muscle cells; actives raise or lower the signal;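 also: cell surface tissue factor protein level read by ELISA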
[13] = read-out: Interferon-gamma inducible Protein 10 (IP10), CXCL10 (gene 3627); experiment: BSK_hDFCGF_IP10: BioMAP Diversity Plus: hDFCGF Assay for Interferon-gamma inducible Protein 10 (IP10) Biomarker Activity (AID 2283053); settings: primary human foreskin fibroblasts; actives raise or lower the signal
Procedure, shortened: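 IP-10 levels, quantified by ELISA, are taken from human foreskin fibroblast cultures 24 h after chemical treatment, with DMSO serving as negative control and baseline for bidirectional analysis.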

[14] = read-out: Urokinase-type plasminogen activator receptor (uPAR), PLAUR (gene 5329); experiment: BSK_CASM3C_uPAR: BioMAP Diversity Plus: CASM3C Assay for Urokinase-type plasminogen activator receptor (uPAR) Biomarker Activity (AID 2283054); settings: primary human coronary artery smooth muscle cells; actives raise or lower the signal;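 also: cell-surface uPAR protein level quantified by ELISA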
[15] = read-out: Vascular cell adhesion molecule 1 (VCAM1), VCAM1 (gene 7412); experiment: BSK_CASM3C_VCAM1: BioMAP Diversity Plus: CASM3C Assay for Vascular cell adhesion molecule 1 (VCAM1) Biomarker Activity (AID 2283055); settings: primary human coronary artery smooth muscle cells; actives raise or lower the signal;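 also: VCAM-1 protein level quantified by ELISA on the cells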
[16] = read-out: Collagen III, COL3A1 (gene 1281); experiment: BSK_hDFCGF_CollagenIII: BioMAP Diversity Plus: hDFCGF Assay for Collagen III Biomarker Activity (AID 2283056); settings: primary human foreskin fibroblasts; actives raise or lower the signal
Procedure, shortened: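 Cells: human foreskin fibroblasts, primary. Dosing followed by 24 h incubation, then ELISA for collagen III. Both increases and decreases scored relative to DMSO.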

[17] = read-out: Epidermal growth factor receptor (EGFR), EGFR (gene 1956); experiment: BSK_hDFCGF_EGFR: BioMAP Diversity Plus: hDFCGF Assay for Epidermal growth factor receptor (EGFR) Biomarker Activity (AID 2283057); settings: primary human foreskin fibroblasts; actives raise or lower the signal
Procedure, shortened: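 Measured by ELISA: EGFR levels on primary human foreskin fibroblasts 24 h after chemical treatment, analysed relative to DMSO with bidirectional fitting.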

[18] = read-out: Interleukin-8 (IL8), CXCL8 (gene 3576); experiment: BSK_hDFCGF_IL8: BioMAP Diversity Plus: hDFCGF Assay for Interleukin-8 (IL8) Biomarker Activity (AID 2283058); settings: primary human foreskin fibroblasts; actives raise or lower the signal
Procedure, shortened: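 IL-8 levels from compound-treated primary human fibroblasts were read by ELISA at 24 h, with DMSO serving as baseline for bidirectional fitting.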

[19] = BSK_hDFCGF_Proliferation: Cell Proliferation Assessment in the BioMAP Diversity Plus: hDFCGF Assay (AID 2283059); settings: primary human foreskin fibroblasts;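 also: curves fitted for both rise and fall of signal versus DMSO baseline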
Procedure, shortened: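 This proliferation readout used SRB total-protein staining of human foreskin fibroblasts […], normalized to DMSO with bidirectional curve fitting.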

[20] = read-out: Macrophage colony-stimulating factor (MCSF), CSF1 (gene 1435); experiment: BSK_hDFCGF_MCSF: BioMAP Diversity Plus: hDFCGF Assay for Macrophage colony-stimulating factor (MCSF) Biomarker Activity (AID 2283060); settings: primary human foreskin fibroblasts; actives raise or lower the signal
Procedure, shortened: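 M-CSF levels, determined by ELISA, are taken at 24 h after dosing human skin fibroblasts. Responses in either direction are fitted with DMSO serving as the baseline.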

Measured: AC50

c1ccc2c(c1)-c1cccc3c1c-2cc1ccccc13
inactive: [1] | [2] | [3] | [4] | [5] | [6] | [7] | [8] | [9] | [10] | [11] | [12] | [13] | [14] | [15] | [16] | [17] | [18] | [19] | [20]

NC(N)=O
inactive: [1] | [2] | [3] | [5] | [6] | [7] | [8] | [9] | [10] | [11] | [12] | [13] | [14] | [15] | [16] | [17] | [18] | [19]

O=c1[nH]cnc2c1ncn2[C@H]1CC[C@@H](CO)O1
inactive: [1] | [2] | [3] | [5] | [6] | [7] | [8] | [9] | [10] | [11] | [12] | [13] | [14] | [15] | [16] | [17] | [18] | [19]

CCCCCCCC1CCC(=O)O1 (centres undefined)
inactive: [1] | [2] | [3] | [4] | [5] | [6] | [7] | [8] | [9] | [10] | [11] | [12] | [13] | [14] | [15] | [16] | [17] | [18] | [19] | [20]

CCCCCCCC/C=C\CCCCCCCC(=O)OC[C@@H](O)[C@H]1OC[C@H](O)[C@H]1O
inactive: [1] | [2] | [3] | [4] | [5] | [6] | [7] | [8] | [9] | [10] | [11] | [12] | [13] | [14] | [15] | [16] | [17] | [18] | [19] | [20]

CCCCCOC(C)=O
inactive: [1] | [2] | [3] | [4] | [5] | [6] | [7] | [8] | [9] | [10] | [11] | [12] | [13] | [14] | [15] | [16] | [17] | [18] | [19] | [20]

c1ccc(C(O[C@@H]2CCCN(CCc3ccc4c(c3)OCO4)C2)c2ccccc2)cc1
inactive: [1] | [2] | [3] | [4] | [6] | [8] | [9] | [10] | [11] | [12] | [14] | [15] | [18]
active: [5] 17.3 µM | [7] 32.5 µM | [13] 26 µM | [16] 5.39 µM | [20] 20 µM

O=C(O)c1ccc2c(c1)nc(C(=O)NC1CCN(C3CC3)CC1)n2Cc1cc(-c2ccc(Cl)s2)on1
inactive: [1] | [2] | [3] | [4] | [5] | [6] | [7] | [8] | [9] | [10] | [11] | [12] | [13] | [14] | [15] | [16] | [17] | [18] | [19] | [20]

CCCCCCCCCCCCCCO
active: [4] 31.3 µM | [5] 32.3 µM | [6] 32.4 µM | [7] 38 µM | [8] 29.5 µM | [9] 31 µM | [10] 30.2 µM | [11] 31.5 µM | [12] 31.5 µM | [13] 28.3 µM | [14] 33.3 µM | [15] 20 µM | [16] 11 µM | [18] 33.3 µM | [19] 12.2 µM | [20] 24.9 µM
inactive: [1] | [2] | [3] | [17]

CCCCC(CC)C(=O)OCCOCCOCCOC(=O)C(CC)CCCC (centres undefined)
active: [11] 20 µM | [16] 20 µM | [19] 11 µM | [20] 10.7 µM
inactive: [1] | [2] | [3] | [4] | [5] | [6] | [7] | [8] | [9] | [10] | [12] | [13] | [14] | [15] | [17] | [18]

Nc1ccn([C@@H]2O[C@H](CO)[C@@H](O)[C@@H]2O)c(=O)n1
active: [7] 0.148 µM | [19] 0.615 µM
inactive: [1] | [2] | [3] | [4] | [5] | [6] | [8] | [9] | [10] | [11] | [12] | [13] | [14] | [15] | [16] | [17] | [18] | [20]

C[C@]12C=CC(=O)C=C1CC[C@H]1[C@@H]3C[C@@H](O)[C@](O)(C(=O)CO)[C@@]3(C)C[C@H](O)[C@@]12F
active: [2] 0.246 µM | [3] 0.148 µM | [4] 0.417 µM | [6] 0.148 µM | [9] 0.354 µM | [11] 3.97 µM | [12] 0.149 µM | [19] 0.818 µM | [20] 0.58 µM
inactive: [1] | [5] | [7] | [8] | [10] | [13] | [14] | [15] | [16] | [17] | [18]

CCCCCCOC(=O)CC(CC(=O)OCCCCCC)(OC(=O)CCC)C(=O)OCCCCCC
inactive: [1] | [2] | [3] | [4] | [5] | [6] | [7] | [8] | [9] | [10] | [11] | [12] | [13] | [14] | [15] | [16] | [17] | [18] | [19] | [20]

Reference: PubChem BioAssay (EPA / NIEHS)
